# From ChEMBL document CHEMBL4808148, “HDAC6 screening dataset using tau-based substrate in an enzymatic assay yields selective inhibitors and activators” (2021)
# The campaign covered roughly 5,600 compounds. About 390 (7%) showed an effect of 50% or more. The sample holds strong results, similar compounds and a random draw of the others, so the mix is not that of the screen. Starred links: 1 amine or outer side, 2 acyl side, 3 side chain; linkers in the order of their positions; H or OH if unused. Positions of bridges follow the written chain, without caps; N, C: chain ends. Non-standard residues stand in square brackets, D forms with d. Residues, ends and D or L forms follow the SMILES beside them. dTrp(2-Me) = Cc1[nH]c2ccccc2c1C[C@@H](N)C(=O)O; X5 = O=C(CCC[*:2])[*:1]
# What was measured:
# [1] = target: T1, Protein deacetylase HDAC6 (Homo sapiens) (UniProt Q9UBN7); conditions: at 10 µM
# T1 sequence (whole entry): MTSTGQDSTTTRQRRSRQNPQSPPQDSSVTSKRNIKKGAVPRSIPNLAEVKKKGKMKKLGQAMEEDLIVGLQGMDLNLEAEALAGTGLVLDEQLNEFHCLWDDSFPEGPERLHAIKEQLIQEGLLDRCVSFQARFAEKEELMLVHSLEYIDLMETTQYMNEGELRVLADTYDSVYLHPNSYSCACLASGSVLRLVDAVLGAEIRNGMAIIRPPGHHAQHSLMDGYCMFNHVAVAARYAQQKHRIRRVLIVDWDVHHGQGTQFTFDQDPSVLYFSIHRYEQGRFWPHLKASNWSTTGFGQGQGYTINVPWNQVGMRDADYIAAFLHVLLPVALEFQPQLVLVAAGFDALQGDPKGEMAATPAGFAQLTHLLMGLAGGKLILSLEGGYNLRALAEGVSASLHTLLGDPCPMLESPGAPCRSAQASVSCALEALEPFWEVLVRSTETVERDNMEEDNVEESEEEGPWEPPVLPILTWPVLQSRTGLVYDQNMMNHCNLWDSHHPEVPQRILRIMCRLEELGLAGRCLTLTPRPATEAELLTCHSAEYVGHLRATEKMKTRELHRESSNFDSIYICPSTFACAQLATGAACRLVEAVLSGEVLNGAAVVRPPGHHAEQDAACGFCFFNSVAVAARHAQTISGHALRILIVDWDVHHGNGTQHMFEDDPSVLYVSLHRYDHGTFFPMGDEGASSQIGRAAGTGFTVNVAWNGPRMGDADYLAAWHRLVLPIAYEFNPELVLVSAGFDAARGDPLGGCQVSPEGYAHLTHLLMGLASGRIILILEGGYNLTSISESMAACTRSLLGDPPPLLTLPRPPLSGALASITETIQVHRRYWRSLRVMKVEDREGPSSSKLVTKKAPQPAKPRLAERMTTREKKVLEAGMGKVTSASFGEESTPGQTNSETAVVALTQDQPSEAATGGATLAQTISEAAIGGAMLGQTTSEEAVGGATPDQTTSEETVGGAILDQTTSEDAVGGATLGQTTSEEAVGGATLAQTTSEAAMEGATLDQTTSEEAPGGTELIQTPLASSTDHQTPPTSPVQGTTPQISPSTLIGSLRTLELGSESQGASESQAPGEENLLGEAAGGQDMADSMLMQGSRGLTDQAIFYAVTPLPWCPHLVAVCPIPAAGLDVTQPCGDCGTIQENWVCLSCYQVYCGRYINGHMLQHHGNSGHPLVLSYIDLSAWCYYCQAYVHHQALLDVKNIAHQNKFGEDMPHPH
# [2] = target: Protein deacetylase HDAC6 (Homo sapiens) (UniProt Q9UBN7); conditions: at 10 µM; remark: listed apart in the source
Compound,inhibition [1] [%],inhibition [2] [%]
CC(=O)/N=c1/[nH]c(C)c(-c2ccc(Cl)c(S(=O)(=O)NCCO)c2)s1,23.4,–
Oc1ccc(OCc2ccccc2)cc1,98.1,–
N=C(N)NCCC[C@H](NC(=O)c1sccc1NS(=O)(=O)c1cccc2nsnc12)C(=O)O,-2.5,–
COc1ccc([C@@H]2Sc3ccccc3N(CCN(C)C)C(=O)[C@@H]2OC(C)=O)cc1,10.1,–
"VERTEPORFIN, CHEMBL5314346",–,22.2
CN1CCN(c2ccc3nc(-c4c(N)c5c(F)cccc5[nH]c4=O)[nH]c3c2)CC1,86.8,–
CC1(C)CCC(C)(C)c2cc(C3(c4ccc(C(=O)O)cc4)OCCO3)ccc21,-3.33,–
CC[C@H]1OC(=O)[C@@](C)(F)C(=O)[C@H](C)[C@@H](O[C@@H]2O[C@H](C)C[C@H](N(C)C)[C@H]2O)[C@](C)(OC)C[C@@H](C)C(=O)[C@H](C)[C@H]2N(CCCCn3cc(-c4cccc(N)c4)nn3)C(=O)O[C@]12C,17.2,–
COc1oc(=O)c2cc(N)ccc2c1Cl,22.8,–
C=Cc1cc(O)cc2nc(-c3ccc(O)c(F)c3)oc12,-4.14,–
COc1cc2nc(C3CC3)nc(N3CCN(c4ccccc4OC)CC3)c2cc1OC,89.3,–
N#CC(Cc1ccc(O)cc1)c1ccc(O)cc1 (stereo not drawn),21.2,–
COc1ccccc1C(=O)Nc1cccc(NC(=O)c2cccc(C)c2)c1,63.7,–
CN1CCN(c2ccc(-c3cccc(CN4CCOCC4)c3)cc2NC(=O)c2c[nH]c(=O)cc2C(F)(F)F)CC1,19.4,–
COc1ccccc1N1CCN(CCn2c(=O)[nH]c3c([nH]c4ccccc43)c2=O)CC1,3.49,–
COC(=O)Nc1nc2cc(SC(C)C)ccc2[nH]1,79.4,–
Cc1cc(C)c(S(=O)(=O)Nc2cccc(C(F)(F)F)c2)c(C)c1,97.6,–
Nc1nc(NCCc2ccc(O)cc2)nc2nc(-c3ccco3)nn12,67.5,–
Cc1ccc(C)c(OCCCC(C)(C)C(=O)O)c1,7.2,–
C/C(=C\C(=O)Nc1ccccc1C(=O)O)c1ccc2ccccc2c1,27.8,–
O=C(O)CCN(O)C(=O)CCCCCCCCC1CC1,37.2,–
CC1=NN(c2ccc(C(=O)O)cc2)C(=O)/C1=C\c1ccc(-c2cc(C)c(C)cc2[N+](=O)[O-])o1,-7.66,–
CC1=C(/C=C/C(=C/C=C/C(C)=C/C(=O)O)c2ccc(C)cc2)C(C)(C)CCC1,32.2,–
Cc1[nH]c2ccccc2c1C[C@@H](NC(=O)[C@@H](N)Cc1c[nH]cn1)C(=O)N[C@@H](C)C(=O)N[C@@H](Cc1c[nH]c2ccccc12)C(=O)N[C@H](Cc1ccccc1)C(=O)N[C@@H](CCCCN)C(N)=O (H-H[dTrp(2-Me)]AW[dF]K-NH2),-0.06,–
COc1cc(N2CCC(O)CC2)ccc1Nc1cc(Nc2ccccc2S(=O)(=O)C(C)C)c2cc[nH]c2n1,12.8,–
O=C(O)c1cccnc1C(=O)O,-0.23,–

Compound,inhibition [1] [%],inhibition [2] [%]
Cc1nc2c(OCc3ccccc3)cccn2c1CC#N,76.9,–
CC(=O)SCC(Cc1ccccc1)C(=O)NCC(=O)OCc1ccccc1 (stereo not drawn),3.61,–
CC1(C)C(=O)N=C2C1=C(O)C(=O)c1ccccc12,24.8,–
CC(C)(COP(=O)(O)OP(=O)(O)OC[C@H]1O[C@@H](n2cnc3c(N)ncnc32)[C@H](O)[C@@H]1OP(=O)(O)O)[C@@H](O)C(=O)NCCC(=O)NCCS,15.2,–
Cc1ccccc1C(=O)c1ccc(Nc2ccc(Br)cc2N)cc1Cl,3.48,–
Cc1ccc2nc(NCCN)c3ncc(C)n3c2c1,4.14,–
COc1ccc(C(=O)/C(Br)=C/C(=O)O)cc1,-2.93,–
Fc1ccc(CN2CCC(Nc3ccc(C(F)(F)F)nn3)CC2)cc1F,20.4,–
Nc1nc2c(c(N3CCNCC3)n1)CCC1=C2[C@@H]2CCCC[C@@H]2O1,-3.26,–
CCc1cncnc1N1CCN(Cc2nc3cc(C(F)(F)F)ccc3[nH]2)CC1,2.81,–
Nc1ccc(S(=O)(=O)O)cc1,9.02,–
N[C@H]1C[C@@H]1c1ccc(-c2cccc(O)c2)cc1,77.4,–
COc1cc(/C=C(\C#N)C(N)=O)cc(CSc2nc3ccccc3s2)c1O,17.9,–
CC(C(=O)O)c1ccc(C(=O)c2ccccc2)s1 (stereo not drawn),41.6,–
CCC(C)C(CC)C(N)=O (stereo not drawn),2.6,–
"AURANOFIN, CHEMBL1366",–,-8.98
N=C(N)NC(=N)N1CCOCC1,-0.5,–
Cc1cccc(/C=C/c2ccccc2)n1,100,–
O=C(O)COCCN1CCN([C@H](c2ccccc2)c2ccc(Cl)cc2)CC1,-6.59,–
COc1ccc(C(=O)NCc2cccnc2)cc1C(=O)NCc1cccnc1,11.5,–
OC[C@H]1O[C@@H](Oc2cc(O)cc(/C=C/c3ccc(O)cc3)c2)[C@H](O)[C@@H](O)[C@@H]1O,31.5,–
Cc1cccc(Nc2cc(Cl)nc(SCC(=O)O)n2)c1C,9.22,–
CCCNC(=O)N1N=C(c2ccc(N)cc2)c2cc3c(cc2C1C)OCO3 (stereo not drawn),26.2,–
Fc1ccc(Cn2c(NC3CCNCC3)nc3ccccc32)cc1,6.44,–
O=C(OCCOCCO)c1ccccc1Nc1cccc(C(F)(F)F)c1,46.4,–
CCN(CC)CCOc1ccc(Nc2ncc3cc(-c4c(Cl)cccc4Cl)c(=O)n(C)c3n2)cc1,12.6,–

Compound,inhibition [1] [%],inhibition [2] [%]
Cc1cccc(C)c1-n1c(=O)c2cnc(Nc3ccc(N4CCN(C)CC4)cc3)nc2n2c3ccccc3nc12,-1.49,–
Cc1coc2c1C(=O)C(=O)c1c-2ccc2c(C)cccc12,93.9,–
Cc1c(-c2ccccc2)oc2c(C(=O)OCCN3CCCCC3)cccc2c1=O,11.8,–
O=C(O)CNC(=O)c1ccccc1,17.6,–
CC(C)=CCC[C@](C)(O)[C@H]1CC[C@]2(C)[C@@H]1[C@H](O)C[C@@H]1[C@@]3(C)CC[C@H](O[C@@H]4O[C@H](CO)[C@@H](O)[C@H](O)[C@H]4O[C@@H]4O[C@H](CO)[C@@H](O)[C@H](O)[C@H]4O)C(C)(C)[C@@H]3CC[C@]12C,11.5,–
CCN(CC)c1ccc(C(=C2C=CC(=[N+](CC)CC)C=C2)c2ccccc2)cc1,101,–
C/C(=N\NC(=O)[C@@H]1C(=O)NC[C@H]1c1ccccc1)c1cccc(Br)c1,17.4,–
CC[C@H](C)[C@@H]1NC(=O)[C@H](Cc2ccc(OC)cc2)NC(=O)CCCSC[C@@H](C(=O)N2CCC[C@H]2C(=O)N[C@@H](CC(C)C)C(=O)NCC(N)=O)NC(=O)[C@H](CC(N)=O)NC(=O)[C@H](CCC(N)=O)NC1=O (Y(Me)IQNCPLG-NH2; linker N-5 via X5),11,–
CNC(=O)c1c(C)oc2cc(Oc3ncnc4cc(OC)c(OC)cc34)ccc12,-6.42,–
N=C1NC(=O)/C(=C/c2ccc(O)cc2)S1,28.8,–
CNc1nc(NCc2ccc(NS(C)(=O)=O)cc2Cl)cc(-c2ccccn2)n1,13.6,–
NS(=O)(=O)c1cc2c(cc1C(F)(F)F)NC(Cc1ccccc1)NS2(=O)=O (stereo not drawn),103,–
CCCCCNCC(N)=O,19.9,–
CN(C)CC/C=C1\c2ccccc2CSc2ccccc21,33.1,–
O=C(Nc1ccc(Cl)nc1)c1ccc(Cl)cc1,27.1,–
Sc1nc2ccccc2s1,52.6,–
c1ccc(Oc2nc3ncnc-3c(NC3CCCCC3)[nH]2)cc1,-6.25,–
Cc1cccc(/C=N/Nc2cc(N3CCOCC3)nc(OCCc3ccccn3)n2)c1,1.14,–
NC(=O)OCC(O)COc1ccc(Cl)cc1 (stereo not drawn),47.1,–
Nc1ccncc1N,42.8,–
O=c1c(-c2ccc(O)cc2)coc2cc(O)cc(O)c12,112,–
c1coc(-c2nnc3sc(C4CCCCC4)nn23)c1,-6.78,–
Oc1cccc(O)c1,1.38,–
CN1CCCN=C1/C=C/c1cccc(O)c1,74.1,–
CC(C)C[C@H](N)C(=O)O,5.48,–
N[C@@]1(C(=O)O)CS(=O)(=O)[C@H]2[C@H](C(=O)O)[C@H]21,9.11,–

Compound,inhibition [1] [%],inhibition [2] [%]
Nc1c2c(nc3c1CCC3)CCCC2,13,–
CCCN[C@H]1CCc2nc(N)sc2C1,14.3,–
Cc1c(-c2ccccc2F)[nH]c(N)c1C#N,28.6,–
CC(C)(C)c1ccc(NC(=O)N2CCN(c3ncccc3Cl)CC2)cc1,24.7,–
CC(=O)Nc1cccc(O)c1,34.1,–
C[C@H]1CC[C@H](n2c3cnccc3c3cnc(Nc4ccc5c(n4)CCN(C(=O)CO)C5)nc32)CC1,-9.6,–
Oc1ccc2ccccc2c1Cc1c(O)ccc2ccccc12,25.7,–
CCc1cc(C(C)=O)c(O)cc1OCCCCCC(C)(C)c1nn[nH]n1,8.67,–
N#Cc1cc(CN2CCC(Nc3ncnc4sc(Cl)cc34)CC2)ccc1F,6.29,–
"BIS(MALTOLATO)OXOVANADIUM(IV), CHEMBL286447",–,51.3
"ANTIMONY POTASSIUM TARTRATE TRIHYDRATE, CHEMBL2097098",–,31.4
Cc1cc(NC(=O)Nc2ccc(N(C)C)cc2)c2cc(F)cc(F)c2n1,9.39,–
CN1C(=O)c2c(nn(Cc3ccc(-c4cccc(F)n4)cc3)c2Nc2ccccc2)N2C1=N[C@@H]1CCC[C@@H]12,-2.77,–
"Antimonyl (potassium tartrate trihydrate), CHEMBL2097098",–,13.3
O=C(NC1CCN(Cc2ccccc2)CC1)c1ccc(I)cc1,21.3,–
Cc1ccc(N2CCN(CCC3NC(=O)c4ccccc43)CC2)cc1C (stereo not drawn),0.62,–
CN1CCCN=C1COC(=O)C(O)(c1ccccc1)C1CCCCC1 (stereo not drawn),-6.61,–
O=C1C(Cl)=C(NCCN2CCOCC2)C(=O)c2ncccc21,-2.93,–
COc1ccc(S(=O)(=O)N2c3ccc(Cl)cc3[C@](O)(c3ccccc3Cl)[C@@H]2C(=O)N2CCC[C@H]2C(N)=O)cc1OC,-7.22,–
Cc1c(Nc2ncccc2C(=O)O)cccc1C(F)(F)F,89.7,–
N[C@@H](C(=O)O)c1ccc(O)c(C(=O)O)c1,1.46,–
O=C(Nc1ccc([N+](=O)[O-])cc1O)Nc1ccccc1Br,101,–
CNC(=O)c1ccc2cc(C3(O)CCn4cncc43)ccc2c1 (stereo not drawn),25.9,–
C=C1/C(=C\C=C2/CCC[C@]3(C)[C@@H]([C@H](C)CC[C@@H](O)C(C)C)CC[C@@H]23)C[C@@H](O)C[C@@H]1O,24.3,–
O=C(O)c1cc(O)c2c(c1)C(=O)c1cccc(O)c1C2=O,24.6,–
